Assay results reported in PubChem BioAssay (Tox21).
Inconclusive results are not listed. Activity calls are given as the source filed them. Unless noted, the call rests on the fitted dose curve; in most records, active means well fitted curve in the direction sought with a large enough effect in the repeat runs; inconclusive means weak or mixed curves; inactive means no such curve, though single readings can be large; an effect the other way counts as inactive or inconclusive.

What was measured:
[1] = qHTS assay for small molecule agonists of the p53 signaling pathway (AID 651631; calls by dose curve; further: nearly all actives have a fitted effect of over 15% in size)
In short: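 HCT-116 p53RE-bla reporter line, 16 h compound treatment at 37 °C, then fluorescence after 2 h with B/G FRET substrate.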

[2] = qHTS assay for small molecules that induce genotoxicity in human embryonic kidney cells expressing luciferase-tagged ATAD5 (AID 651632); further: nearly all actives have a fitted effect of over 15% in size
In short: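 ATAD5-luc HEK293T, 2,000 cells/well; cpd or DMSO pin-transferred; 16 hr, 37C/5% CO2; Amplite 30 min RT; luminescence.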

[3] = qHTS assay for small molecule agonists of the p53 signaling pathway - cell viability (AID 651633; calls by dose curve;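 further: p53RE-bla HCT reporter cells with a stable beta-lactamase p53 reporter; series mostly up to about 83 µM; nearly all actives have a fitted effect of over 30% in size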)
In short: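 p53RE-bla cells were treated with compound for 16 hours at 37 C. Cytotoxicity was then measured as CellTiter-Glo luminescence after 30 min at room temperature.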

[4] = qHTS assay for small molecules that induce genotoxicity in human embryonic kidney cells expressing luciferase-tagged ATAD5 - cell viability (AID 651634; calls by dose curve; further: nearly all actives have a fitted effect of over 25% in size)
In short: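 Fluorescence from CellTiter-Fluor, reporting protease activity within live cells, served as the viability read-out. HEK293T cells carrying luciferase-tagged ATAD5 had been treated with compound for 15.5 hr at 37C.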

[5] = qHTS assay to test for compound auto fluorescence at 590 nm (red) in HepG2 cells (AID 720674)
In short: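 HepG2 cells, 2,000 per well in MEM with 10% FBS, attached overnight at 37 C, then got 23 nL compound or DMSO. After 1 hr at 37 C, 5% CO2, red fluorescence was read at 540/590 nm against Rose Bengal sodium as reference.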

[6] = qHTS assay to test for compound auto fluorescence at 535 nm (green) in HepG2 cells (AID 720675)
[7] = qHTS assay to test for compound auto fluorescence at 460 nm (blue) in HEK293 cells (AID 720678)
In short: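 HEK293, 2,000 cells/well, 10% dialyzed FBS; attach 4-5 hr 37C; pin compound or DMSO; o/n 37C/5% CO2; fluorescence 405/460 nm; triamterene-equivalent units.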

[8] = qHTS assay to test for compound auto fluorescence at 590 nm (red) in HEK293 cells (AID 720679)
In short: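 Intensity at 540nm excitation and 590nm emission is reported as Rose Bengal sodium-equivalent autofluorescence. Measurements followed overnight exposure (37C, 5% CO2) of HEK293 cells, 2,000 per well, to 23 nL compound.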

[9] = qHTS assay to test for compound auto fluorescence at 535 nm (green) in HEK293 cells (AID 720680)
[10] = qHTS assay to test for compound auto fluorescence at 460 nm (blue) in HEK293 cell free culture (AID 720681)
In short: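 Compounds were added to cell-free DMEM with 10% FBS and fluorescence read directly. The blue channel used 405 nm excitation and 460 nm emission, with triamterene as the reference fluorophore.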

[11] = qHTS assay to test for compound auto fluorescence at 535 nm (green) in HEK293 cell free culture (AID 720682)
In short: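 Steps: dispense DMEM/10% FBS into empty wells; pin in compound or DMSO; measure fluorescence at 485/535 nm. Values are fluorescein equivalents.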

[12] = qHTS assay to test for compound auto fluorescence at 590 nm (red) in HEK293 cell free culture (AID 720683)
In short: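 Cell-free wells of DMEM with 10% FBS received compound, and intrinsic fluorescence was read at excitation/emission 540/590 nm. Values expressed as equivalence to Rose Bengal sodium.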

[13] = qHTS assay to test for compound auto fluorescence at 590 nm (red) in HepG2 cell free culture (AID 720684)
In short: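 Compound was pinned into wells holding MEM with 10% FBS and no cells, and red fluorescence was read at Ex/Em 540/590 nm. Signal is expressed as auto fluorescence equivalency relative to Rose Bengal sodium.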

[14] = qHTS assay to test for compound auto fluorescence at 460 nm (blue) in HepG2 cell free culture (AID 720685)
In short: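 Compound (23 nL) or DMSO pinned into cell-free MEM with 10% FBS; blue fluorescence read at 405/460 nm excitation/emission, expressed as auto-fluorescence equivalency to triamterene.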

[15] = qHTS assay to test for compound auto fluorescence at 535 nm (green) in HepG2 cell free culture (AID 720686)
[16] = qHTS assay to test for compound auto fluorescence at 460 nm (blue) in HepG2 cells (AID 720687)
In short: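 HepG2 cells in MEM with 10% FBS, attached overnight at 37 C, were exposed to compound or DMSO for 1 hr at 37 C, 5% CO2. Blue fluorescence was read at 405/460 nm, with triamterene as reference fluorophore.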

[17] = qHTS assay for small molecule disruptors of the mitochondrial membrane potential - cell viability (AID 720634; calls by dose curve;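 further: human HepG2 liver cancer cells; series mostly up to about 83 µM; nearly all actives have a fitted effect of over 20% in size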)
In short: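 Cells: HepG2, 2,000/well, attached overnight. Compound 1 hr, 37 C/5% CO2. +m-MPI dye, +CellTiter-Glo 30 min RT. Readout: luminescence (ATP).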

[18] = target: Glucocorticoid receptor (Homo sapiens) (UniProt P04150); assay: qHTS assay to identify small molecule agonists of the glucocorticoid receptor (GR) signaling pathway (AID 720691; active means well fitted activation curve with a large enough effect in the signal ratio in the repeat runs, not every such curve was filed as active; the % refers to the signal ratio)
In short: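 Fluorescence intensity from LiveBLAzer B/G FRET substrate (2 h, room temperature) reports beta-lactamase expression driven by the glucocorticoid response element in GR-bla HeLa cells after 18 h compound exposure at 37 C.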

[19] = qHTS assay for small molecule disruptors of the mitochondrial membrane potential (AID 720635)
In short: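 HepG2 cells exposed to compound 1 hr at 37C, then Mito-MPS dye 30 min. Ratio read of aggregate (540/590 nm) versus monomer (490/535 nm) fluorescence.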

[20] = target: Glucocorticoid receptor (Homo sapiens) (UniProt P04150); assay: qHTS assay to identify small molecule antagonists of the glucocorticoid receptor (GR) signaling pathway (AID 720692; active means well fitted inhibition curve with a large enough effect in the signal ratio in the repeat runs, not every such curve was filed as active; the % refers to the signal ratio)
In short: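 HeLa GR-bla cells; cmpd + dex 5 nM final, 18 h 37 C; LiveBLAzer B/G FRET substrate 2 h RT; fluorescence intensity read. Antagonist mode, qHTS.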
On the % scale 0 is the no-effect control and ±100 the full control effect.

Sequence of Glucocorticoid receptor (Homo sapiens) (P04150 whole entry, looked up): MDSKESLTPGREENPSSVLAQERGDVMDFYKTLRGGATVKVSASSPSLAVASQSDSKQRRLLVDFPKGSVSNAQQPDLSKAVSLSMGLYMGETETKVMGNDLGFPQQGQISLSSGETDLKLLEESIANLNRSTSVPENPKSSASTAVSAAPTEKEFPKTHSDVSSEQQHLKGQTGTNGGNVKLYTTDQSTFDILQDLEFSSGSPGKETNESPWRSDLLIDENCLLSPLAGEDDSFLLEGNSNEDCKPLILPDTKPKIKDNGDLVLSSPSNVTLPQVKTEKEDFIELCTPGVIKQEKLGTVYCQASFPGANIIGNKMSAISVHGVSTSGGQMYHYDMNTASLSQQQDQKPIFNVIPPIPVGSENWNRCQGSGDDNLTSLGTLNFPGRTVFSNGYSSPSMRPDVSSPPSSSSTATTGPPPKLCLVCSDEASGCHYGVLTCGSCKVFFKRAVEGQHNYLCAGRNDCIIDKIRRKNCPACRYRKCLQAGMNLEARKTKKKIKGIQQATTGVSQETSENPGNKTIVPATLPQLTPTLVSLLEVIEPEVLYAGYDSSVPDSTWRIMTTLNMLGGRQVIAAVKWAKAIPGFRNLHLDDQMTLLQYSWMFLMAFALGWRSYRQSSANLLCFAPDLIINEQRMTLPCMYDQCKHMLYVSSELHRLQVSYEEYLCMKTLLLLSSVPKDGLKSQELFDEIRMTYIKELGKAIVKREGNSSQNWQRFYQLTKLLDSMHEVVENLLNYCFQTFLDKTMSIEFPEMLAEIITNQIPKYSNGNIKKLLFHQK

O=C(O)Cc1ccccc1Nc1c(Cl)cccc1Cl
inactive: Potency [1] | Potency [2] | Potency [3] | Potency [4] | Potency [5] | Potency [6] | Potency [7] | Potency [8] | Potency [9] | Potency [10] | Potency [11] | Potency [12] | Potency [13] | Potency [14] | Potency [15] | Potency [16]

O=c1[nH]c2ccccc2n1CCCN1CCN(C(c2ccccc2)c2ccccc2)CC1
inactive: Potency [1] | Potency [2] | Potency [3] | Potency [17] | Potency [5] | Potency [6] | Potency [8] | Potency [10] | Potency [11] | Potency [12] | Potency [13] | Potency [14] | Potency [15] | Potency [16] | Potency [18]

c1ccc(SSc2ccccc2)cc1
inactive: Potency [1] | Potency [2] | Potency [3] | Potency [4] | Potency [19] | Potency [5] | Potency [6] | Potency [7] | Potency [8] | Potency [9] | Potency [10] | Potency [11] | Potency [12] | Potency [13] | Potency [14] | Potency [15] | Potency [16] | Potency [18]

CCCCCCCC/C=C\CCCCCCCCN
inactive: Potency [1] | Potency [3] | Potency [4] | Potency [17] | Potency [19] | Potency [5] | Potency [6] | Potency [7] | Potency [8] | Potency [9] | Potency [10] | Potency [11] | Potency [12] | Potency [13] | Potency [14] | Potency [15] | Potency [16]

CCCCCC(C)OC(=O)COc1ccc(Cl)c2cccnc12 (stereo unspecified)
inactive: Potency [1] | Potency [3] | Potency [4] | Potency [17] | Potency [5] | Potency [6] | Potency [7] | Potency [8] | Potency [9] | Potency [10] | Potency [11] | Potency [12] | Potency [13] | Potency [14] | Potency [15] | Potency [16] | Potency [18]

CC/C=C\CCCCCO
inactive: Potency [1] | Potency [3] | Potency [4] | Potency [17] | Potency [19] | Potency [5] | Potency [6] | Potency [7] | Potency [8] | Potency [9] | Potency [10] | Potency [11] | Potency [12] | Potency [13] | Potency [14] | Potency [15] | Potency [16] | Potency [18] | Potency [20]

ClCCl
inactive: Potency [1] | Potency [2] | Potency [3] | Potency [4] | Potency [19] | Potency [5] | Potency [6] | Potency [7] | Potency [8] | Potency [9] | Potency [10] | Potency [11] | Potency [12] | Potency [13] | Potency [15] | Potency [16] | Potency [18] | Potency [20]

OC1CCC(C2CCCCC2)CC1 (stereo unspecified)
inactive: Potency [1] | Potency [2] | Potency [3] | Potency [4] | Potency [5] | Potency [6] | Potency [7] | Potency [8] | Potency [9] | Potency [10] | Potency [11] | Potency [12] | Potency [13] | Potency [14] | Potency [15] | Potency [16] | Potency [18]

CC1=CCC(=C(C)C)CC1
inactive: Potency [1] | Potency [2] | Potency [3] | Potency [4] | Potency [5] | Potency [6] | Potency [7] | Potency [8] | Potency [9] | Potency [10] | Potency [11] | Potency [12] | Potency [13] | Potency [14] | Potency [15] | Potency [16]

CCC(CC)C(C)CCOC(C)=O (stereo unspecified)
inactive: Potency [1] | Potency [3] | Potency [4] | Potency [17] | Potency [19] | Potency [5] | Potency [6] | Potency [8] | Potency [9] | Potency [10] | Potency [11] | Potency [12] | Potency [13] | Potency [14] | Potency [15] | Potency [16]

CC1(C)CC(O)CC(C)(C)N1
inactive: Potency [1] | Potency [2] | Potency [3] | Potency [4] | Potency [5] | Potency [6] | Potency [8] | Potency [9] | Potency [10] | Potency [11] | Potency [12] | Potency [13] | Potency [14] | Potency [15] | Potency [16] | Potency [18] | Potency [20]

Cc1ccc(C(=O)O)cc1
inactive: Potency [1] | Potency [3] | Potency [4] | Potency [17] | Potency [19] | Potency [5] | Potency [6] | Potency [7] | Potency [8] | Potency [9] | Potency [10] | Potency [11] | Potency [12] | Potency [13] | Potency [14] | Potency [15] | Potency [16]

CC1(C)CCC[C@]2(C)[C@H]3CC(=O)O[C@]3(C)CC[C@@H]12
inactive: Potency [1] | Potency [2] | Potency [3] | Potency [4] | Potency [5] | Potency [6] | Potency [7] | Potency [8] | Potency [10] | Potency [11] | Potency [12] | Potency [13] | Potency [14] | Potency [15] | Potency [16] | Potency [18] | Potency [20]

Cc1nc(-c2ccc(Cl)cc2)oc1COC(C)(C)C(=O)O
inactive: Potency [1] | Potency [3] | Potency [4] | Potency [17] | Potency [19] | Potency [5] | Potency [6] | Potency [7] | Potency [8] | Potency [10] | Potency [11] | Potency [12] | Potency [13] | Potency [14] | Potency [15] | Potency [16] | Potency [18] | Potency [20]

NC[C@H]1O[C@H](O[C@H]2[C@H](O[C@@H]3O[C@H](CO)[C@@H](O)[C@H]3O)C(O)[C@H](N)C[C@@H]2N)[C@H](N)[C@@H](O)[C@@H]1O (stereo partly specified)
inactive: Potency [1] | Potency [2] | Potency [4] | Potency [17] | fluorescence, relative to Rose Bengal [5] -0.0462% [at 18.6 µM] | fluorescence, % of fluorescein control [6] 0.155% [at 18.6 µM] | fluorescence, % of triamterene [7] -0.0357% [at 18.6 µM] | fluorescence, % of fluorescent control [8] 0.971% [at 18.6 µM] | fluorescence, % of fluorescein [9] -0.0694% [at 18.6 µM] | fluorescence, % of fluorescent control [10] -0.0104% [at 18.6 µM] | activity change [11] -0.144% [at 18.6 µM, stronger effect = higher value] | fluorescence, % of fluorescent control [12] 0.335% [at 18.6 µM] | fluorescence, % of Rose Bengal [13] -0.0591% [at 18.6 µM] | fluorescence, % of fluorescent control [14] 0.0653% [at 18.6 µM] | fluorescence, % of fluorescein control [15] -0.0227% [at 18.6 µM] | fluorescence, % of fluorescent control [16] -0.0247% [at 18.6 µM] | Potency [18] | Potency [20]
